Test results: PubChem BioAssay AID2284134 (EPA ToxCast)
Calls of active or inactive are those of the source. Rule for the calls: active = hit-call score of the fitted dose curve at least 0.9, where 1 is the maximum; inactive = score below 0.9.

target: human PKD2 (PRKD2) CAMK Kinase, PRKD2 (gene 25865) (UniProt Q9BZL6); assay: ERF_KP_ENZ_hPKD2: Eurofins (ERF) Enzymatic Radiometric [10 uM ATP] KinaseProfiler LeadHunter Assay for human PKD2 (PRKD2) CAMK Kinase
Method: ERF_KP_ENZ_hPKD2 is a biochemical, single-readout assay that uses extracted gene-proteins in a cell-free assay. Measurements were taken 0.66 hour after chemical dosing in a 96-well plate. See PKD2 Human Protein Ser/Thr Kinase Enzymatic Radiometric Assay [10 uM ATP], KinaseProfiler.ERF_KP_ENZ_hPKD2 is an assay component calculated from the ERF_KP_ENZ_hPKD2 assay. It is designed to measure enzyme activity using a type of enzyme reporter as detected by scintillation counting with radiometry technology.Data from the assay component ERF_KP_ENZ_hPKD2 was analyzed at the assay endpoint, ERF_KP_ENZ_hPKD2, in the positive analysis fitting direction relative to DMSO as the negative control and baseline of activity. Using a type of enzyme reporter, loss-of-signal activity can be used to understand changes in enzymatic activity as they relate to gene PRKD2. To generalize the intended target to other relatable targets, this assay endpoint is annotated to the kinase intended target family, where the subfamily is serine/threonine kinase.
PKD2 (h) is incubated with 20 mM HEPES pH 7.4, 0.03% Triton X-100, 30 uM […], 10 mM MgAcetate and [gamma-33P]-ATP (specific activity and concentration as required). The reaction is initiated by the addition of the Mg/ATP mix. After incubation for 40 minutes at room temperature, the reaction is stopped by the addition of phosphoric acid to a concentration of 0.5%. […]

human PKD2 (PRKD2) CAMK Kinase, PRKD2 (gene 25865), sequence (Q9BZL6 whole entry, looked up): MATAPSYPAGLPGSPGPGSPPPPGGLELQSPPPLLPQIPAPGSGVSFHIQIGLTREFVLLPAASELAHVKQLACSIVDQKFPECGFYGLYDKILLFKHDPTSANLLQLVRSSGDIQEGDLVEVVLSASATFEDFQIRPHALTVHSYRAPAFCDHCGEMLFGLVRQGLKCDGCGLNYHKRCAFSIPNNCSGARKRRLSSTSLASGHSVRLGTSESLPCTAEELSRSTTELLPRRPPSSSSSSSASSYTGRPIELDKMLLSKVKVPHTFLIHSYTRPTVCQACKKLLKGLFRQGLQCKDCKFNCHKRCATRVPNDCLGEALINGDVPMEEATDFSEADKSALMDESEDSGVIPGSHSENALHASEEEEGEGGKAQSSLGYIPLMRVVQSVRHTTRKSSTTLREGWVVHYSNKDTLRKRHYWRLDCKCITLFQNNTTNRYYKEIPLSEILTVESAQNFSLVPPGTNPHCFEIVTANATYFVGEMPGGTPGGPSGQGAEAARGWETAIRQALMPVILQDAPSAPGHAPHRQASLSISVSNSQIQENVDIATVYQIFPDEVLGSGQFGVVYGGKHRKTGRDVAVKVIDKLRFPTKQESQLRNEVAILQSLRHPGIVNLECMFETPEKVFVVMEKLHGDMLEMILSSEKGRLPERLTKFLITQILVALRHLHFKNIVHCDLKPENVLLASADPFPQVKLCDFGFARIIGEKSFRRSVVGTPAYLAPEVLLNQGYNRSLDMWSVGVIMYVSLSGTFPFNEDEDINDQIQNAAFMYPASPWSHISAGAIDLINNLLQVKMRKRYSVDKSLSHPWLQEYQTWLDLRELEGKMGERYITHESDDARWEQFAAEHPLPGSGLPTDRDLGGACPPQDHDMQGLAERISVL

SMILES | AC50
O=C(/C=C/c1ccc(O)cc1)CC(=O)/C=C/c1ccc(O)cc1 | 300 pM (active)
